Screening results (PubChem BioAssay)
Sm TGR inh – S. mansoni TGR enzyme inhibition; purified TGR, DTNB reduction, TNB absorbance 405 nm; Potency, µM (titrated, usually from 114 µM), inactives show top-dose activity change, negative = inhibition, actives largely listed as inhibitors; actives 3% (n = 360,000); note: potency is the fitted concentration of half-maximal effect; nearly all actives have a fitted effect of over 60% in size
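TGR 20 nM + NADPH 100 uM (dispensed conc.), cpd preinc 15 min RT; start with NADPH (500 uM addition) then DTNB (15 mM addition). Kinetic TNB absorbance, 405 nm filter. Four-parameter Hill fit across titration.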
FBPA Giardia inh – blocks Giardia fructose-bisphosphate aldolase activity; A8B2U2; purified Giardia FBPA; Potency, µM (series often up to 59.6 µM), without a hit: top-dose activity, negative = inhibition, actives largely listed as inhibitors; actives 0.71% (n = 290,000); AID 2451; note: potency is the fitted concentration of half-maximal effect; nearly all actives have a fitted effect of over 55% in size
Target sequence (A8B2U2 whole entry, looked up): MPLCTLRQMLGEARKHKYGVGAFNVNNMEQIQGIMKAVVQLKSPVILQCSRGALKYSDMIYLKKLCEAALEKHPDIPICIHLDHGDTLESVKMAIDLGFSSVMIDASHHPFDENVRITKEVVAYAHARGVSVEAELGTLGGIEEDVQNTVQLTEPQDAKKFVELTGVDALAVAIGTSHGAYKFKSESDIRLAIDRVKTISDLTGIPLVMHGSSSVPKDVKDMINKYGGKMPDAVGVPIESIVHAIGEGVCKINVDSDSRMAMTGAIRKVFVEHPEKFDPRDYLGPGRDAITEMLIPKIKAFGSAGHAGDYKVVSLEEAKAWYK
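Giardia FBPA (40 nM reagent) was preincubated 10 min at RT with compound (up to 57.5 uM final), then substrate plus GAPDH/TPI/NAD/arsenate coupling system with diaphorase/resazurin was added; resorufin fluorescence (525/598 nm) was read after 20 min.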
HCMV inh – inhibitors of human cytomegalovirus | HFF cells, HCMV-luciferase reporter, 72 h; stronger effect = lower value | activity change, negative = inhibition, % at 57.5 µM | actives 4.5% (n = 410,000) | AID 1259415; in the data active = activity change below about -60%; inconclusive = no clear call, values can overlap the other calls; inactive = above about -39%
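Inhibition of viral replication was scored as loss of reporter luminescence in HFFs infected with HCMV-luciferase (MOI 1 PFU/cell) for 72 h; compounds tested at 2 doses, normalized to buffer and Salinomycin controls.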
Pf growth 48h – inhibits P. falciparum growth in the first generation, 48 h. P. falciparum luciferase growth in erythrocytes, 48 h. Potency, µM (highest dose often 28.7 µM), for the others: at the highest dose activity change, negative = inhibition, actives largely listed as inhibitors. actives 5.9% (n = 310,000). AID 504832; note: potency is the fitted concentration of half-maximal effect
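Erythrocytes infected with P. falciparum carrying an integrated firefly luciferase reporter (2% hematocrit, 0.1% parasitemia final) were exposed to compounds in RPMI 1640 with 0.5% Albumax at 37 C, 5% CO2. Growth inhibition was scored as reduced luminescence.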
Pf growth 96h – P. falciparum growth inhibition at 96 hours | P. falciparum luciferase reporter growth, 96 h | Potency, µM (top dose mostly 28.7 µM), inactives show top-dose activity change, negative = inhibition, actives largely listed as inhibitors | actives 6.9% (n = 320,000); note: potency is the fitted concentration of half-maximal effect
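Delayed-death screen, second-generation endpoint: infected erythrocytes, 2% hematocrit, 0.05% parasitemia final; 96 hours at 37 C, 5% CO2; luciferase detection reagent; luminescence decrease equals reduced growth.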
Starred values were filed as active, the others as inactive; ? = inconclusive; · = no result given; ! = not confirmed by another sample. An excerpt weighted towards active compounds, which were near 14% of everything screened. Unless noted, calls come from the whole dose curve; as a rule, active = well fitted curve in the direction sought with a large enough effect; inconclusive = small, poorly fitted or top-dose-only effect, or another doubt; inactive = no such curve, though single readings can be large; an effect the other way counts as inactive or inconclusive. % is set by controls: 0 for no effect and ±100 for the full control effect.

SMILES	Sm TGR inh	FBPA Giardia inh	HCMV inh	Pf growth 48h	Pf growth 96h
CCCOc1ccc(C2CC(=O)Nc3cc(OC)c(OC)cc32)cc1 (stereo unspecified)	-20%	1%	-2	-8%	?
Cc1cn(C2CCCCO2)c(=O)[nH]c1=O (stereo unspecified)	·	·	28	·	·
COc1ccc(-c2[nH]c(-c3cccc(OC)c3)nc2SCC(=O)Nc2ccc3c(c2)OCO3)cc1	-14%	·	?	·	·
c1ccc(-c2csc3ncnc(N4CCOCC4)c23)cc1	1%	4%	-38	-4%	32%
Cc1c(Cl)c([N+](=O)[O-])nn1Cc1ccc(C(=O)N/N=C\c2cccc(Br)c2)o1	35%	?	52	9.3µM*	?
C=C[C@@H]1c2ccccc2N(S(=O)(=O)c2ccc(C)cc2)[C@H](c2ccccc2)C1(C#N)C#N	-19%	·	-40	3.7µM*	?
CC(C)(C)c1nn(-c2ccccc2)c2[nH]c(=O)c(CNCc3ccco3)cc12	-3%	-7%	-10	?	?
CC(=O)Nc1nc(-c2ccccc2)nc(C)c1C(C)=O	-1%	-28%	16	21%	1.9µM*
COc1ccc(Nc2ncc(C(=O)N3CCN(c4ccc(F)cc4)CC3)c3ccccc23)cc1	4%	-1%	-105*!	?	1.9µM*
COc1cccc(-c2sc3ccc(OC)cc3c2-c2cc(F)cc(OC)c2)c1	-5%	·	6	?	2.9µM*
CC(C)(CO)[C@@H](O)C(=O)NCCCO	·	7%	·	8%	1%
CCCOc1ccc(CSc2nc3ccccc3[nH]2)cc1	-22%	-1%	-92*	94%	103%
O=C(NC(=S)Nc1cc(Cl)ccc1N1CCOCC1)c1ccc(-c2cccc(Cl)c2)o1	-17%	0%	29	-2%	41%
CCN(CC)c1ccc2cc(S(=O)(=O)c3ccc(Cl)cc3)c(=O)oc2c1	-11%	0%	?	?	13µM*
CCCCOc1ccc(-c2nnc(-c3ccncc3)o2)cc1	1%	-1%	36	?	28%
COc1ccc(OC)c(S(=O)(=O)N2CCN(c3ncccn3)CC2)c1	-11%	6%	?	6%	12%
Cc1cccc(NC(=O)c2ccccc2NC(=O)CCC(=O)O)c1	-7%	5%	-79*	8%	-3%
CC(C)c1ccc(NC(=O)CSc2nc3ccccc3nc2N2CCCC2)cc1	9%	-2%	-19	?	-1%
COCc1c(C(=O)NCc2ccccc2CN2CCCC2)oc2ccccc12	4%	·	-17	?	9.3µM*
Cc1ccc2nc(-c3ccc(NS(C)(=O)=O)cc3)cc(-c3ccccc3)c2c1	0%	-6%	-10	?	?
CC1=CCC2COC(c3ccc[n+](Cc4ccccc4)c3)C1C2 (stereo unspecified)	35µM*	?	?	1.5µM*	-24%
Cc1c(C(N)=O)sc2nc(-c3ccccc3)cn12	5%	3%	27	98%	10µM*
COc1ccc(-c2noc(N3CCC(C(=O)N4CCN(c5ccccn5)CC4)CC3)n2)cc1	15%	0%	-83*	?	?
O=C(Cc1ccccc1)Nc1ccc(NC(=O)Cc2ccccc2)c(Cl)c1	0%	3%	-9	37%	?
CCN(CC)C1=CC(=O)OC12CCCCC2	1.6µM*	-13%	25	-14%	·
CC(=O)Nc1cccc(C(=O)OC(C(=O)c2ccc(C)c(C)c2)c2ccccc2)c1 (stereo unspecified)	0%	-8%	-13	?	10µM*
